# High-throughput results from PubChem.
# FH mod – Identification of activators of human fumarate hydratase by quantitative high-throughput screening; AID 1347055, 2019; Fumarate hydratase, mitochondrial (Homo sapiens), P07954; Potency, µM (top dose mostly 79.9 µM), inactives show at the top dose activity change, negative = inhibition, actives largely listed as inhibitors; 54,000 tested, 0.22% active; FH coupled MDH/diaphorase resazurin fluorescence, 15 min; also: potency is read from the fitted curve at half-maximal effect; % is scaled to controls: 0 for no effect and ±100 for the full control effect; the screen sought activators but most active calls are inhibition curves; nearly all actives have a fitted effect of over 45% in size
# TSG101-PTAP inh – qHTS Validation Assay for Inhibitors of HIV-1 Budding by Blocking the Interaction of PTAP/TSG101: Sytravon Library Screen. Tumor susceptibility gene 101 protein (Homo sapiens), Q99816. Fluorescence polarization, FITC-PTAP peptide/Tsg101, 20 min. Potency, µM (top dose mostly 115 µM), actives largely listed as inhibitors. 44,000 tested, under 10 active; also: potency is read from the fitted curve at half-maximal effect; 0% is about no effect
#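 Fluorescence polarization binding of Tsg101 binding domain (10 uM final) to FITC-labeled PTAP-motif peptide (50 nM final) in HEPES pH 7.5/NaCl/Tween 20/EDTA/TCEP buffer; 20 min at r.t. Actives by curve class, <25 µM, efficacy <60% inhibition.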
# NTMT1 inh – Primary qHTS for Inhibitors of N-terminal methyltransferase 1 (NTMT1): MTaseGlo Assay; N-terminal Xaa-Pro-Lys N-methyltransferase 1 (Homo sapiens), Q9BV86; NTMT1 MTase-Glo SAH luminescence, purified enzyme; Potency, µM (top dose mostly 114 µM), inactives show at the highest dose activity change, negative = inhibition, most hits filed as inhibitors; 59,000 tested, 2.5% active;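 also: potency is read from the fitted curve at half-maximal effect; plate controls were DMSO vehicle for no effect and no enzyme for full effect; nearly all actives have a fitted effect of over 65% in size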
# B2AR arrestin ag – qHTS assay of beta-arrestin-biased ligands of beta2-adrenergic receptor: NCGC Sytravon Library Screen | Beta-2 adrenergic receptor (Homo sapiens), P07550 | HTLA Tango cells, beta-arrestin recruitment, luciferase luminescence, 18 h | Potency, µM (highest dose often 46.1 µM), most hits filed as activators | 44,000 tested, under 10 active | AID 1347077, 2019;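 also: potency is read from the fitted curve at half-maximal effect; 0% = DMSO and full agonism = EC100 isoproterenol or metaproterenol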
#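 Tango cell line, 1% FBS DMEM; cpd titration up to 46 microM; 18 hr, 37 degrees C, 5% CO2. Luciferin/ATP substrate mix added, 15 min RT, luminescence. %Activity, CRC fitting, curve-class categorization.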
# GALK inhibitor – qHTS Assay for Inhibitors of Human Galactokinase (GALK): NCGC Sytravon Library Screen; P51570; recombinant GALK, Kinase-Glo ATP luminescence, 1 h; Potency, µM (highest dose often 57.5 µM), for the others: top-dose activity, negative = inhibition, actives largely listed as inhibitors; 44,000 tested, under 10 active; AID 1347072, 2019;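 also: plate controls were full GALK reaction for no effect and reaction lacking GALK for full effect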
#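 5 nM GALK with 35 µM ATP and 100 µM galactose in HEPES pH 8.0, MgCl2, NaCl, DTT, BSA; 1 h RT reaction, remaining ATP detected by Kinase-Glo Plus luminescence after 10 min; qHTS concentration series.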
# DYRK1A KinaseGlo – Assay for Inhibitors of Dual-Specificity Tyrosine-(Y)-Phosphorylation Regulated Kinase 1A (Kinase-Glo assay); shares compounds with NTMT1 inh; recombinant DYRK1A, Kinase-Glo ATP depletion luminescence; Potency, µM (top dose mostly 76.9 µM), inactives show at the top dose activity change, negative = inhibition, usual class: inhibitors; 100 tested, 80% active; AID 2705, 2010
# CLK4 KinaseGlo – Confirmation Assay for Inhibitors of CDC-like Kinase 4 (Kinase-Glo Assay): SAR round 2. shares compounds with NTMT1 inh. recombinant Clk4, Kinase-Glo ATP luminescence, 4.5 h. Potency, µM (doses to about 76.9 µM), for the others: at the top dose activity, negative = inhibition, hits mostly inhibitors. 90 tested, 90% active
# Sfp qHTS opt – qHTS Assay for Inhibitos of Bacillus subtilis Sfp phosphopantetheinyl transferase (PPTase): Chemistry Optimization Followup; 230 tested, 78% active; purified Sfp PPTase enzyme activity, qHTS; shares compounds with NTMT1 inh; Potency, µM (titrated, usually from 114 µM), without a hit: top-dose activity change, negative = inhibition, actives largely listed as inhibitors; AID 540350, 2011
# HM489 growth – qHTS for Inhibitos of Bacillus subtilis Sfp phosphopantetheinyl transferase (PPTase): Chemistry Optimization Followup in B. Subtilis HM489. shares compounds with NTMT1 inh. B. subtilis HM489 (acpS-) growth, BacTiter-Glo, 5 h. Potency, µM (top dose mostly 114 µM), inactives show at the highest dose activity change, negative = inhibition, usual class: inhibitors. 220 tested, 50% active
# Sfp PPTase gel – Gel-Based Assay for Inhibitos of Bacillus subtilis Sfp phosphopantetheinyl transferase (PPTase): Chemistry Optimization Followup | Potency, µM (highest dose often 250 µM), inactives show at the top dose activity change, negative = inhibition, hits mostly inhibitors | shares compounds with NTMT1 inh | purified Sfp PPTase, gel-based product detection | 220 tested, 54% active
# Sfp gel – qHTS Assay for Inhibitors of Bacillus subtilis Sfp phosphopantetheinyl transferase (PPTase): Gel Based Assay; shares compounds with NTMT1 inh; Potency, µM (doses to about 250 µM), inactives show at the top dose activity change, negative = inhibition, hits mostly inhibitors; 45 tested, 90% active; purified Sfp PPTase, gel-based product detection
# Sfp inh SAR2 – qHTS Assay for Inhibitors of Bacillus subtilis Sfp phosphopantetheinyl transferase (PPTase): SAR Round 2; shares compounds with NTMT1 inh; purified Sfp enzyme, PPTase activity, qHTS; Potency, µM (doses to about 57.1 µM), without a hit: top-dose activity change, negative = inhibition, actives largely listed as inhibitors; 230 tested, 87% active
# hGST A1-1 inh – qHTS Assay for Inhibitors of Bacillus subtilis Sfp phosphopantetheinyl transferase (PPTase): SAR in hGST A1-1. shares compounds with NTMT1 inh. Potency, µM (series often up to 114 µM), without a hit: at the highest dose activity change, negative = inhibition, actives largely listed as inhibitors. 55 tested, under 10 active. hGST A1-1 enzyme activity counter-screen, qHTS
# HSD17B4 inh – Extended Characterization of HPGD Inhibitors: Counterscreen Against HSD17b4; shares compounds with NTMT1 inh; 230 tested, 10% active; Potency, µM (top dose mostly 57.1 µM), for inactives: at the highest dose activity change, negative = inhibition, hits mostly inhibitors; purified HSD17B4, estradiol/NAD+, NADH fluorescence
# ALDH1A1 counter – Extended Characterization of HPGD Inhibitors: Counterscreen Against ALDH1A1; 230 tested, 93% active; recombinant ALDH1A1, NADH fluorescence, propionaldehyde/NAD+; shares compounds with NTMT1 inh; AID 743195, 2013; Potency, µM (doses to about 57.1 µM), for inactives: top-dose activity change, negative = inhibition, usual class: inhibitors
# Target sequence (P00352 whole entry, looked up): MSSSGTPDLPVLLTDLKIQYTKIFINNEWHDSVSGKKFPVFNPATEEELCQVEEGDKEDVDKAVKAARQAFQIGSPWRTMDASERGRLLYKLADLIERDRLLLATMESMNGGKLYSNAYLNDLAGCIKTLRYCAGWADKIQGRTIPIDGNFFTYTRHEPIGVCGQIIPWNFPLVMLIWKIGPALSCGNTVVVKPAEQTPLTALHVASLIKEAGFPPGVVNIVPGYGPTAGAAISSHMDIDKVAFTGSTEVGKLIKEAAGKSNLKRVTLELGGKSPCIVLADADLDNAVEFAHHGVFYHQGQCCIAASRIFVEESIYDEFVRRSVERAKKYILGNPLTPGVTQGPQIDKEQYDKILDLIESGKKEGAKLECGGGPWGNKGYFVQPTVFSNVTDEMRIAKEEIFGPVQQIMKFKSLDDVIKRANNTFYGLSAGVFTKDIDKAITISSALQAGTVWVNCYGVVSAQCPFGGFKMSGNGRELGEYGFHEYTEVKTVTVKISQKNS
# NNMT inh – Counterscreen qHTS for Inhibitors of N-terminal methyltransferase 1 (NTMT1): NNMT MTaseGlo assay; shares compounds with NTMT1 inh; NNMT MTase-Glo luminescence, SAH detection; Potency, µM (series often up to 57.1 µM), inactives show top-dose activity, negative = inhibition, hits mostly inhibitors; 120 tested, 10% active
# Target sequence (P40261 whole entry, looked up): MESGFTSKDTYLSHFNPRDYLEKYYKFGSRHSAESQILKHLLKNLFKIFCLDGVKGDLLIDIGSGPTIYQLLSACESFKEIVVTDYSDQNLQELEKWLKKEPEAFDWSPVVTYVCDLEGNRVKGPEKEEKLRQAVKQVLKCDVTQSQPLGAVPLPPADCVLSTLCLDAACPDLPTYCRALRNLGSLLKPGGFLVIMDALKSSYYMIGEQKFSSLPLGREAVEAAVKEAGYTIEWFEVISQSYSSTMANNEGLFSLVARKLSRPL
# Starred values were filed as active, the others as inactive; i = inactive; ? = inconclusive; . = no result shown; ! = not confirmed by another sample; [ ] = dose if it differs, or a comment. The full list was thinned out, with hits kept by preference. Calls follow the shape of the dose curve; as a rule, active = well fitted curve in the direction sought with a large enough effect; inconclusive = small, poorly fitted or top-dose-only effect, or another doubt; inactive = no such curve, though single readings can be large; an effect the other way counts as inactive or inconclusive.
SMILES,FH mod,TSG101-PTAP inh,NTMT1 inh,B2AR arrestin ag,GALK inhibitor,others
CCCN(Cc1cccs1)c1ncnc2ccc(-c3ccc4c(c3)OCO4)cc12,.,.,?,.,.,DYRK1A KinaseGlo=0.82µM*
CN(C)CCCn1cc(C2=C(c3c[nH]c4ccccc34)C(=O)NC2=O)c2ccccc21,1%,.,25µM*,.,.,NNMT inh=?
Cc1ccnc(NC(=S)N2CCN(c3cccc(N(C)C)c3)CC2)c1,.,.,-25%,.,.,Sfp qHTS opt=9.4µM*;HM489 growth=37µM*;Sfp PPTase gel=1.3µM*;Sfp gel=8.5µM*;Sfp inh SAR2=5.8µM*;hGST A1-1 inh=?;HSD17B4 inh=?;ALDH1A1 counter=1.7µM*
CCOC(=O)c1c(-c2ccccc2)csc1NC(=O)c1cc(-c2cccc(Cl)c2)on1,3%,i,22%,i,0%,
c1nc(NCC2CCOC2)c2cc(-c3ccc4c(c3)OCO4)ccc2n1 (stereo not given),-8%,.,25µM*,.,.,DYRK1A KinaseGlo=0.092µM*
COc1ccc(Cn2c(CO)cnc2SCc2ccc(C)cc2)cc1,-4%,i,-7%,i,3%,
Cc1nc(CCNc2ncnc3ccc(-c4ccc5c(c4)OCO5)cc23)cs1,.,.,-21%,.,.,CLK4 KinaseGlo=0.065µM*
COc1cc2c(cc1OC)CN(CCc1ccc(NC(=O)c3cccc4c(=O)c5cccc(OC)c5[nH]c34)cc1)CC2,-13%,.,28µM*!,.,.,NNMT inh=4µM*
COc1ccccc1NC(=O)c1ccc2ccccc2c1,.,.,3%,.,.,
Cc1ccnc(NC(=S)NCCNc2cccc(C(F)(F)F)c2)c1,.,.,?,.,.,Sfp qHTS opt=?;HM489 growth=?;Sfp PPTase gel=-18%;Sfp inh SAR2=6.5µM*;HSD17B4 inh=6.1µM*;ALDH1A1 counter=19µM*
C=Cc1cc(O)cc2nc(-c3ccc(O)c(F)c3)oc12,-18%,.,13µM*,.,.,NNMT inh=?
CCCNc1ncnc2ccc(-c3ccc4c(c3)OCO4)cc12,.,.,.,.,.,CLK4 KinaseGlo=0.041µM*
COC(=O)C#Cc1ccc([N+](=O)[O-])cc1,3%,.,0%,.,.,
C#Cc1cccc(Nc2ncnc3cc(OC)c(OCCCCCCC(=O)NO)cc23)c1,11%,.,13µM*,.,.,NNMT inh=?
COc1cccc(NC(=O)Cn2nc3c4ccccc4n(Cc4cccc(F)c4)cc-3c2=O)c1,3%,i,-21%,i,1%,
Cc1nc(CN(C)c2ncnc3ccc(-c4ccc5[nH]ncc5c4)cc23)cs1,.,.,.,.,.,Sfp qHTS opt=35%[57.1 µM];Sfp gel=-7%;Sfp inh SAR2=21%;hGST A1-1 inh=?;HSD17B4 inh=22µM*;ALDH1A1 counter=15µM*
N#Cc1c(C(=O)c2cccs2)no[n+]1[O-],.,.,-1%,.,.,
